# Results published in the supplement of paper PMC11417369.
# The full ranking holds about 25,000 sequences; the median of “ln(normalized median fluorescence intensity)” is about 7.1, and the highest 2% start at about 10. The sample as a whole holds a higher share of the highest values than the screen did.
# System: PfSIP2 AP2 domain 1 (GST-tagged)
# Assay: gcPBM binding intensity (ln(normalized median fluorescence intensity)); higher = stronger DNA binding
# Outline: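 An Agilent 4 × 180k array of primer-extended double-stranded 36-bp intergenic genomic probes, with negative controls, was incubated for 1 h with GST-tagged P. falciparum DNA-binding domains expressed in E. coli. Alexa488 anti-GST antibody detected bound protein, scanned at 488 nm. Binding intensity is the highest Masliner-normalised natural-log median intensity across replicate spots of either probe orientation.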
row,Sequence,gcPBM binding intensity (ln)
1,TATTTATTTATGTGTTGTACAAATAAATAGAGGTAT [XGTACX_site6408],7.35
2,CAAAAAAAAAAAAAAACACACATTAAATTATAAAGA [CACACA_site2613],6.77
3,TTTCATATATATGAAACACACAAAGGAAAAAAAATT [CACACA_site4144],7.23
4,CACCCACACCAACACACACACATATATATATATATA [CACACA_site362],9.74
5,TAAGAAATTGAGCGCACACATACATCTGTGGGATGG [CACACA_site1548],6.71
6,AATATAAATATAAATATAAATATATATATATATATA [TGCATGCA_negctrl_site603],9.38
7,TATACCAATGAATGAGTGCAAAGAAGATAAGGAAAA,8.58
8,CTATTTCAATTTAGTGCACACATTTTAATTTATAAG [CACACA_site2040],10.5
9,TTTTGTTCATACAAATTGGAACAAGACAAAAATATA [XGTACX_negctrl_site327],7.16
10,TATATAAACCCACCTACACACACAACGTAAATGCAT [CACACA_site8702],7.1
11,ACAAAATAATTGTTTACACACCCATTTGTAATTTTA [CACACA_site3615],6.88
12,TTTTTTTTTGGGTGTACACATGAATATATATTTTTT [CACACA_site5254],7.83
13,TTTATATTTAAATATATATGAGAAAACACAAAATAT [TGCATGCA_negctrl_site211],7.34
14,GCTGAAAGGATAAAGGTGCATATTTTTTAAAAAATT [GTGCAC_site9487],11.2
15,CTTAAATTAATTTGGGTGCATATATTTGTACACATT [GTGCAC_site9948],10.9
16,GAAAAATTTTTATATGTGCACATGTTATATATAATT [GTGCAC_site9742],8.64
17,ACTAATAACAAAAGCTTGCACTTTTTTTTTCCTAAT,7.82
18,TTTGTAACTTCTTTCACACATATATATATATATATA [CACACA_site5603],9.76
19,ACAAGTATTCCTTTTGCACACCTTTCTGCACCTTAT [CACACA_site3873],11.7
20,GACAATTATATGTAGGTGCATATACAAATTTTTTAA,10.9
21,TAATATTTATGTTAATGTACAAAAAAACAAAACAAA [XGTACX_site301],7.09
22,TAAAATAATATTTATGTGCACATATAATTATTAATT,8.71
23,AGAAAAATTCTAAGAACATGCAAAAAAATAAAAAAA [TGCATGCA_site293],6.84
24,AAATAAAAGATATTTTTACACACTTTTGATGAGATC [CACACA_site9000],6.75

row,Sequence,gcPBM binding intensity (ln)
1,ATATTATATTGGATGTTGCACTTAACAAAAGGATAT [GTGCAC_site9478],8.76
2,TTTTCTAAATAAATAGTGCATTTATTATATATACAT [GTGCAC_site9766],9.15
3,ATATATATATATATTACACACTTTTTCTTTTTTTTT [CACACA_site2780],9.47
4,ATATACATATATATATGTACTGAAAAGAAAAGAATT [XGTACX_site150],7.08
5,ATATATTTAAAAAAATGTACAAATCATAAATGCAAG [XGTACX_site4230],7.07
6,TAAAATTTTATAAAGGAACACACATTTTTTTTTTTT [CACACA_site8740],6.87
7,AATATAATATAATGCACACATAAAAAAAAAAAAATC [CACACA_site1303],7.43
8,TATGCACCCAGACACACACACACAACTAAAAAATAA [CACACA_site2567],10.7
9,AGCAAAACAAAAAAATTAAAATTAACATATAATCAT [GTGCAC_negctrl_site393],6.7
10,AATATAAGAATATATACACACATAAATACATACATA [CACACA_site4128],7.01
11,ATATGGATTATACATACATGCATACATACATACATA [TGCATGCA_site475],7.1
12,TAAGAAATAAATAGTACACACATAGACACCCACCCA [CACACA_site8429],7.39
13,AATATATAGAGAGATATGCACACTGTATGAATGCAC [CACACA_site2677],10.3
14,ATGGTGCAACATTATGCACACCGTTAAATAACTAAT [CACACA_site9280],11.8
15,AGGAGGATATTACACAGTACCCAGGAAATCTACGGA [XGTACX_site4878],6.82
16,TATAATAGTTCATAGGTGCAATATAATAAATTTATA [GTGCAC_site9573],9.98
17,TATGTAAAAAGAGAAAAAAAAAAGAACGATAATTTC [CACACA_negctrl_site946],6.58
18,TTATATTTAGTATATGCACACTTTATGTTTGTTATT [CACACA_site5163],7.74
19,TAGTTAACAAATAATGCACACAAATGGATAAAATTA [CACACA_site9240],7.83
20,TATTTAAAATAATGTGCAAAAGAATAAATAAATAAA [TGCATGCA_negctrl_site194],7.23
21,TAAAAGATAAAATATGCATGTGTAATTTTTTTTTTT [TGCATGCA_site955],6.79
22,GGTATATTAAAATAGGTGCATAAAACTAAGAGAAAA [GTGCAC_site9781],11
23,CATTTTTCTATATGTGCATGTAAGATAAGAATAATT [TGCATGCA_site107],8.22
24,TATATATGGGTAACCTTTTTTTTTTTTTTTCGAACA [CACACA_negctrl_site1303],6.8

row,Sequence,gcPBM binding intensity (ln)
1,TTTTGTTATTTTGAAGTGCACTTTCCACTTAATATA,11
2,GAAAGGACAAGAATAGTGCACATGCAATGTTATTTT [GTGCAC_site9985],9.8
3,TTGTATCCTTAATGCATGCACCAAATAACAAAAGTA,10.6
4,TATCATGTTTTTATGGTGCATGAAATCACACATTGA,9.32
5,TATTTTAACATTAGGTGTACATACAAAAATAAAAAT [XGTACX_site8577],7.37
6,GAATTATAAATTATAGTGCATAAAATTATGGCATAA [GTGCAC_site9938],8.52
7,TATTTGTTTGAATTTTTTTTTTTTTTTTTTTATGTG [CACACA_negctrl_site966],6.78
8,ATATATATATATATAGTGCATAATGTTTTAATAGAT,9.54
9,TTGTATATATTTCCTTGTACGTAATAATTCTTATTG [XGTACX_site3938],7.19
10,TACAAACAATTAAACAAACACACATATACATGTATA [CACACA_site2061],6.92
11,CCCCATATAATGAACACACACACTCCTCATAATTAA [CACACA_site628],7.15
12,TTTTTTTTTGGGGGTGCATGCAAGACATATATTTAA [TGCATGCA_site228],11.6
13,GCATGTATAATGGTAGTGCATATAATAATATAATAA [GTGCAC_site9548],9.06
14,TAAGTATATTTCTGCACACAAAAAAAAAAACCAAAA [CACACA_site4056],7.18
15,ATGATATATTTAATAGTGCACTAATTAAAATTATTA [GTGCAC_site9418],11
16,AAAAAAAAAAAATAAAGTACTAAATAATACATTATA [XGTACX_site6203],7.02
17,AAAGGTTTATATGATACACACATAAGTGATCAGGTT [CACACA_site190],6.75
18,TACTATAAGATATATACACACAAGAAATACAAAACG [CACACA_site6764],7.53
19,TCCTAATATATGTATGCACACACAATATATACATAT [CACACA_site9111],7.36
20,ATATTATATTATTAATGTACATATATATAATTTTAA [XGTACX_site4974],7.05
21,TTTATTTGTGCATATACACACTTAAATATGTTTATT [CACACA_site7772],7.65
22,AAATTAAAGATAAAAGTGCAAAATTATAAATTTATT,7.97
23,ATTAGTTTACACATATGTACATATATTACAACAAAA [XGTACX_site275],7.34
24,AGGTGTCATAGATGCACACAAAAGTAACACGCACCT [CACACA_site4418],9.65

row,Sequence,gcPBM binding intensity (ln)
1,ATTTTTTAAATTTAAACACACATTTTGTATATGTTT [CACACA_site1654],7.02
2,CATGTATGTACCATGGTGCAACAATATTTTTAACAA [GTGCAC_site9597],10.6
3,GTAGGCATTAAAAAATGTACAAAATATTATGAATTG [XGTACX_site1615],6.85
4,ATGGAATATTTCATGATTTTTTTAATTTTTTTATTG [XGTACX_negctrl_site55],6.6
5,TTTATATTTTTTTTTGCACACTTTAAAAAAATATAT [CACACA_site1146],7.4
6,AGGTCTGTTTTATATTGTACATAAAAAGTGCACATG [XGTACX_site4529],11.4
7,ATGTAGATAAAACGTGTGCACATGTTTTTTGTTATT,8.7
8,TATTAATTTATTTGTTGTACGTAAATATGCTTGTTT [XGTACX_site6591],7.26
9,TAAATATATATATATAGTACAATATAATTATGATAT [XGTACX_site258],7.24
10,TATATATTAATATTTACACACATGCGCACCCATAAA [CACACA_site2410],12.1
11,TATTTTTTATATTTATTTATTTAAAGGAGCTTTTCT [GTGCAC_negctrl_site293],6.67
12,TATTTTATATAAAGGTGTACTTATACAAAAATATAT [XGTACX_site7435],7.22
13,ACGGAAAAAGAAAAGGTGCATATGGACACAATATAT,11.3
14,ACCTTTAATATATACACACACATAAAAAAAATATAT [CACACA_site1843],7.83
15,TATATATATAAGTGCACACTGAACCAAGAAAATTAT [CACACA_site3008],10.5
16,TGTATATTTTAGTGATGTACTAATATTATTACTAAT [XGTACX_site3952],6.99
17,AAAATTTATAGTATGGTGCATAAAAATATATATATA,10.3
18,TTTTTTAAATATTAAAAATGGGATCTTATAACATAT [GTGCAC_negctrl_site666],6.91
19,TTTATAAAGGGAAAGGTGCAAAAGGTGAAAGTTTTA,10.8
20,AGTGTGTGTAATAAAGTGCATTAAAAATGACACGTA,8.55
21,CATATAATAAATAATTGTACTTGATATAATATTATG [XGTACX_site3562],6.91
22,ATTTAATTCGTACATACACACGCACATATATATATA [CACACA_site8415],8.85
